# Assay results reported in PubChem BioAssay AID488841 (Sanford-Burnham Center for Chemical Genomics, 2010).
# Among all 1,400 compounds or so, about 380 (27%) were called active.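 The calls were made as follows: active = mean inhibition above 50% across duplicate retests at 10 µM; inactive = the rest.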 Some of the results follow.
# Assay: inhibition of NALP1/ASC/caspase-1 reporter signal in yeast, confirmation, NALP1 inhibitor project, S. cerevisiae, luminescence, single concentration (AID 488841);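 also: plate controls were DMSO in galactose medium for no effect and cells in plain SD medium for full effect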
# Details: S. cerevisiae NALP1/ASC/Caspase-1 reporter, beta-gal luminescence; at 10 µM; stronger effect = higher value
row,SMILES,inhibition
1,CN(C)c1ccc(N2C(=O)CC(Sc3ccccc3C(=O)O)C2=O)cc1 (stereo unspecified),24.6% (inactive)
2,Cn1nc(NC(=O)C(C)(C)C)c2c(F)cccc21,8.45% (inactive)
3,CCOCCCNCc1ccc(OCc2ccccc2Cl)cc1,49.2% (inactive)
4,Nc1c2c(nc3sc4c(c13)CCCC4)CCCCCC2,32.1% (inactive)
5,CCc1cccc(C)c1NC(=S)NCCc1c(C)[nH]c2ccc(C)cc12,34.2% (inactive)
6,COc1ccc(CCn2c(C(C)C)nc3c(c(=O)c4ccccc4n3C)c2=O)cc1,25.9% (inactive)
7,COc1ccc2c(c1)O/C(=C\c1sccc1C)C2=O,65.4% (active)
8,CC(C)C(NS(=O)(=O)c1ccc2c(c1)oc(=O)n2C)C(=O)N1CCN(C2CCCCC2)CC1 (stereo unspecified),25.9% (inactive)
9,Cc1ccc(OCc2nc(-c3ccc(Cl)cc3)n[nH]2)cc1,66.9% (active)
10,CCc1cccc2c(C(=O)CSc3nncn3-c3ccc(OC)cc3)c[nH]c12,25.8% (inactive)
11,N#Cc1ccc(NC(=O)Nc2ccc(Cl)cc2)cc1,67% (active)
12,NC(C(=O)O)C1CC(Cl)=NO1 (stereo unspecified),24.8% (inactive)
13,C/C(=N\N1CCN(c2ccc(Cl)cc2)CC1)c1ccco1,23.6% (inactive)
14,CCN1/C(=C/C=C/C=C/c2sc3ccccc3[n+]2CC)Sc2ccccc21,51% (active)
15,Cc1nc2ccc(NC(=O)c3cc([N+](=O)[O-])cc([N+](=O)[O-])c3Cl)cc2s1,40.5% (inactive)
16,O=C1c2ccccc2C(=O)c2c1ncn2-c1ccccc1,24.1% (inactive)
17,COCCNC(=O)c1ccc(C)c(S(=O)(=O)Nc2ccc(C)cc2)c1,32.9% (inactive)
18,O=C(Oc1cccc2cccnc12)c1ccc(N2C(=O)C3C4CCC(C4)C3C2=O)cc1 (stereo unspecified),31% (inactive)
19,O=S(=O)(Nc1cccnc1)c1cccs1,26.2% (inactive)
20,O=C(Cc1ccc(-n2c(=O)[nH]c3ccccc3c2=O)cc1)N1CCN(c2ccccc2)CC1,18.6% (inactive)
21,C=CCCCCc1nc2ccccc2c(=O)n1N,33% (inactive)
22,COc1ccnc(N2CCN(c3ccccc3)CC2)c1C#N,53.9% (active)
23,Cc1ccc(NCC(=O)Nc2c(C)n(C)n(-c3ccccc3)c2=O)cc1S(=O)(=O)N(C)C,15.9% (inactive)
24,Nc1[nH]c(=O)ncc1F,43.8% (inactive)
25,CCCOc1ccc(C(=O)c2nc3c(n2O)CCCCC3)cc1,22.7% (inactive)
26,Cc1ccc(S(=O)(=O)NCC(=O)N(CC(=O)NC(C)(C)C)Cc2cccs2)cc1,31.3% (inactive)

row,SMILES,inhibition
1,O=C(Cc1ccc(Cl)cc1)Oc1cccc2cccnc12,27.7% (inactive)
2,Cc1ccc(C(=O)CCC(=O)O)cc1,37% (inactive)
3,O=C(Nc1nc(-c2ccccn2)cs1)c1ccc(Cl)s1,24.1% (inactive)
4,Cc1ccc(C(C)C)cc1OCCN1CCCC1,40.4% (inactive)
5,Cc1ccc2nc(N(CCCN(C)C)C(=O)CCc3ccccc3)sc2c1,46.8% (inactive)
6,COc1cc(/C=C2/CCc3ccccc3C2=O)cc(OC)c1OC,53% (active)
7,CC(C)C(=O)c1cc2c(cc1NC(=O)Nc1cccc3ccccc13)OCCO2,28.3% (inactive)
8,Cc1ccc(-c2cc(NC(=O)CSc3n[nH]c(N)n3)n(-c3ccccc3)n2)cc1,24.2% (inactive)
9,O=C(NC1CCCCC1)c1noc2c1CCCCC2,70.2% (active)
10,O=C1CC(Sc2nnnn2-c2ccccc2)C(=O)N1c1cccc(Cl)c1 (stereo unspecified),59.5% (active)
11,COC(=O)CSC1=C(C#N)C(=O)NC(c2ccccc2)S1 (stereo unspecified),28.1% (inactive)
12,O=C(COC(=O)CCC1CCCCC1)Nc1ccc(OC(F)F)cc1,19.5% (inactive)
13,O=C(Cc1ccc([N+](=O)[O-])cc1)c1ccc(O)cc1O,39% (inactive)
14,O=C(Nc1nccs1)c1sc2ccccc2c1Cl,61.4% (active)
15,Cc1cccc(N2C(=O)CC(Sc3ccccc3C(=O)O)C2=O)c1 (stereo unspecified),42.5% (inactive)
16,Cc1cc(N2CCOCC2)ccc1/C=C\[N+](=O)[O-],41.6% (inactive)
17,CCOc1cc(-c2c(C)c(C)nc(N)c2C#N)ccc1O,30.4% (inactive)
18,Cc1ccc(S(=O)(=O)NCc2ccc(C(=O)NCCCN3CCC(Cc4ccccc4)CC3)cc2)cc1,22% (inactive)
19,O=C(NC(=S)NCCCN1CCOCC1)c1ccc([N+](=O)[O-])cc1,40% (inactive)
20,COC(=O)N/N=C/c1ccc(-c2cccc(Cl)c2)o1,68.8% (active)
21,O=C(Nc1cccc(N=Cc2cc(Br)cc(Br)c2O)c1)c1ccco1,39.2% (inactive)
22,CN1c2ccccc2-c2nc3ccccc3n2C1c1cccs1 (stereo unspecified),26.3% (inactive)
23,C/C(=N\Nc1nc2c(s1)CCCC2)c1ccccc1,29.5% (inactive)
24,CCCc1cc(C(=O)Nc2c(C)n(C)n(-c3ccccc3)c2=O)no1,23.7% (inactive)
25,CC(=O)c1c(C)oc2c1C(=O)c1ccccc1C2=O,35.8% (inactive)
26,O=C(/C=C/c1cccs1)c1cc(Br)ccc1OC(=O)N1CCOCC1,28.1% (inactive)

row,SMILES,inhibition
1,O=C(Nc1ccc2nc3n(c(=O)c2c1)CCCC3)c1cc([N+](=O)[O-])ccc1F,64.8% (active)
2,COC(=O)CCn1nnc(-c2ccc(C(C)C)cc2)n1,38.5% (inactive)
3,CCOc1c(Cl)cc(CNCC(C)C)cc1OC,32.7% (inactive)
4,CCCC(CCC)c1nc2ccncc2[nH]1,27.4% (inactive)
5,CCCCOc1ccccc1NC(=O)c1ccco1,34.8% (inactive)
6,Clc1ccc2c(N/N=C/c3ccc(Br)cc3)ccnc2c1,47.6% (inactive)
7,CN1/C(=C\C(=O)c2cccs2)C(C)(C)c2ccccc21,35.5% (inactive)
8,CC(C)NCCCCOc1cccc(Br)c1,43.9% (inactive)
9,Brc1ccc(C=Nc2ccc(Nc3ccccc3)cc2)s1,51.1% (active)
10,COc1ccc(Cc2ccc(OC)c(N)c2)cc1N,36.5% (inactive)
11,CSc1nnc(-c2cc3c(s2)-c2ccccc2CC3)o1,56.6% (active)
12,O=C1c2ccccc2C(O)N1c1cccnc1 (stereo unspecified),27.9% (inactive)
13,CCN1CCN(c2cc(C(C)C)nc3c(-c4ccccc4)c(C)nn23)CC1,40.4% (inactive)
14,C/C(=C(\C#N)C(=O)NCc1ccccc1)N(C)C,33.3% (inactive)
15,Cc1ccc(C)c(NC(=O)CSc2nnc(-c3ccccc3)o2)c1,32.8% (inactive)
16,Cc1ccc(-c2csc3ncnc(Oc4cccc5ccc(C)nc45)c23)cc1,19.6% (inactive)
17,COC(=O)c1cc(=O)n(-c2ccccc2)c(=Nc2ccccc2)s1,49.4% (inactive)
18,CC(C)c1ccc(NCCC(=O)c2cccs2)cc1,44.8% (inactive)
19,CS/C(=N\S(=O)(=O)c1cccs1)Nc1ccc(Br)cc1F,52% (active)
20,CCOC(=O)COc1ccc2ccccc2c1/C=C/[N+](=O)[O-],99.7% (active)
21,COc1ccc2cnn(-c3ccc(C)cc3)c(=O)c2c1OC,36.9% (inactive)
22,CC1CCc2nc3sc4c(c3c(N)c2C1)CCCC4 (stereo unspecified),56.2% (active)
23,CC(C)N(C)CCOC(=O)c1ccccc1Br,30.6% (inactive)
24,OC(COc1ccc2c(c1)CCC2)CN1CCN(c2ccccc2F)CC1 (stereo unspecified),73.8% (active)
25,C#CCCCCCCC#CCN(C)C,28.6% (inactive)
26,CCOC(=O)C(C(=O)OCC)C(C(=O)OCC)N1CCOCC1 (stereo unspecified),64.8% (active)

row,SMILES,inhibition
1,Cc1ccc(CSCCNC(=O)CSCc2ccc([N+](=O)[O-])cc2)cc1,59.9% (active)
2,Cc1ccccc1OCC(=O)Nc1sc2c(c1C#N)CCC2,16.7% (inactive)
3,O=C(O)CC1NC(=S)N(c2ccccc2)C1=O (stereo unspecified),29.9% (inactive)
4,CCOC(=O)COc1ccccc1/C=C\[N+](=O)[O-],101% (active)
5,CCn1c(COc2ccccc2C)nnc1SCC(=O)N1CCN(c2ccccc2)CC1,20.6% (inactive)
6,O=C(NC(Nc1nc2ccc([N+](=O)[O-])cc2s1)(C(F)(F)F)C(F)(F)F)c1ccccc1Cl,99.5% (active)
7,CC(C)Cn1c(CN(Cc2ccccc2)Cc2ccccc2)nc2c1c(=O)n(C)c(=O)n2C,35.5% (inactive)
8,O=C(CCCN1C(=O)c2ccccc2C1=O)Oc1ccc(Cl)cc1,37.3% (inactive)
9,O=C(NCCCc1ccccc1)c1ccccc1O,53% (active)
10,COc1ccc2cc(C(C)c3nc4ccccc4c(=O)n3N)ccc2c1 (stereo unspecified),53.1% (active)
11,CC1CCCN(CCCOc2ccc(Cl)cc2Br)C1 (stereo unspecified),56.8% (active)
12,Cc1cc(C)cc(OCc2nnc(SCC(=O)OC(C)C)o2)c1,47% (inactive)
13,O=C(Nc1cccnc1)Nc1ccc2c(c1)OCO2,32.1% (inactive)
14,CC(NC(=O)c1ccc(F)cc1)C(=O)NC1=NCCS1 (stereo unspecified),22.1% (inactive)
15,COc1ccccc1C(=O)Nc1nc2nc(-c3ccccc3)cc(=O)n2[nH]1,22.9% (inactive)
16,N/C(Cc1ccc(Cl)cc1)=N\OC(=O)C1CCCCC1,46.6% (inactive)
17,C=CCNc1oc(COc2ccc(C)cc2)nc1C#N,47.8% (inactive)
18,Cc1cccc(/C(N)=N/OC(=O)c2cccc3ccccc23)c1,28.9% (inactive)
19,CCN(C(=O)[C@@H]1CCCN1C(=O)c1cccs1)c1nc2cc(Cl)ccc2s1,46.8% (inactive)
20,COc1cccc(NC(=O)Cn2cnc3sc(C)c(S(=O)(=O)N4CCCCC4)c3c2=O)c1,20.9% (inactive)
21,COc1ccc(OCC(O)Cn2c(=N)n(Cc3ccccc3)c3ccccc32)cc1 (stereo unspecified),27.4% (inactive)
22,CCCOc1ccccc1NC(=O)/C=C/C(N)=O,71.2% (active)
23,Oc1oc(-c2ccccc2)nc1C=Nc1cccc2ccccc12,40.1% (inactive)
